Test results published in PubChem BioAssay (NCI).
About 83,000 compounds went through this panel and 20% of them were active in at least one assay; those are over-represented in the sample as a whole.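 Values shown are percent growth following 48 h exposure of cells in 96-well plates to a single concentration of compound; below 10 was considered active.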 Active and inactive are the calls of the source.

tested on: UACC-257 melanoma; experiment: NCI-60 one-dose screen, 48 h (100 = growth as untreated, 0 = no growth, -100 = all killed); conditions: 10 µM unless noted

SMILES	growth
O=c1c2ccccc2sc2c(NCCCNCCO)nc3ccccc3c12	64% (inactive)
O=C(NNC(=O)c1ccc([N+](=O)[O-])cc1)c1ccc([N+](=O)[O-])cc1	111% (inactive)
CCN(CC)C(=O)C1CCN(C(=O)c2ccccc2)CC1	103% (inactive)
O=S(=O)(O)c1ccc(F)cc1	111% (inactive)
Cc1cc(SCc2ccc(Cl)cc2Cl)nc(SCc2ccc(Cl)cc2Cl)n1	98.8% (inactive)
CCOC(=O)c1noc2c1CCc1cn(Cc3cc(OC)cc(OC)c3)cc1-2	101% (inactive)
CC(C)(C)C(=O)Nc1nc2c(s1)CCc1ccn(S(=O)(=O)c3ccccc3)c1-2	95% (inactive)
CCCCCCCCCCCCCCCCNc1ccccc1	82.3% (inactive)
Cc1nc(N)nc(SCc2ccccc2)c1Br	74.1% (inactive)
O=S(c1ccccc1)c1ccc2nnnn2n1 (centres undefined)	99.6% (inactive)
O=C1COc2ccccc2C(=O)N1CCCCN1CCCCC1	102% (inactive)
O=C(COc1ccc(Cl)cc1Cl)N1N=C(c2ccc(Cl)cc2Cl)CC1(O)c1cc(F)c(Cl)cc1Cl (centres undefined)	99% (inactive)
CC(CCC(=O)O)[C@H]1CCC2C3C(=O)C[C@@H]4CC(=O)CC[C@]4(C)C3CC(=O)[C@@]21C (some centres undefined)	112% (inactive)
COc1ccc(-c2nn(-c3ccc(NC(=O)Nc4ccc(Cl)c(C(F)(F)F)c4)cc3)cc2-c2ccncc2)cc1Cl	-5.92% (active)
O=C1COc2ccccc2C(=O)N1CCCCNc1ccccc1	105% (inactive)
O=C1CCC(c2c(O)cc(O)c3c(=O)c(O)c(-c4ccc(O)c(O)c4)oc23)N1 (centres undefined)	86.1% (inactive)
CCCCCCCCCCCCCCCC(=O)NS(=O)(=O)OC[C@H]1O[C@@H](n2cnc3c(N)ncnc32)[C@H](O)[C@@H]1O	-20.7% (active)
CN(CCNCc1ccccn1)CCNCc1ccccn1	-35.8% (active)
CCN(CC)CCNCC(O)Cc1ccc(OC)cc1 (centres undefined)	86.1% (inactive)
CN1CCN(Cn2nc(-c3cc(Cl)cc(Cl)c3Cl)n(/N=C/c3ccc(Cl)cc3)c2=S)CC1	93.6% (inactive)
Cn1cnc([N+](=O)[O-])c1N1c2ccncc2Sc2ccncc21	101% (inactive)
O=C(O)c1cccc2oc(-c3ccccc3O)nc12	80.2% (inactive)
Nn1c(CN2CCN(c3cc4c(cc3F)c(=O)c(C(=O)O)cn4C3CC3)CC2)n[nH]c1=S	111% (inactive)
Cc1ccc2nc(-c3ccc(-n4on4-c4ccc(/C=C/c5ccc(-n6on6-c6ccc(-c7nc8ccc(C)cc8s7)cc6)cc5S(=O)(=O)O)c(S(=O)(=O)O)c4)cc3)sc2c1	110% (inactive)
CC(C)(C)NCC(O)COc1c(Br)c(Br)c(Br)c2c1OC(C)(C)C2 (centres undefined)	107% (inactive)

tested on: M14 melanoma; experiment: as above; conditions: 10 µM unless noted

SMILES	growth
CCC1S/C(=N\N=C(/C)c2ccco2)N(c2ccccc2)C1=O (centres undefined)	138% (inactive)
C#C[C@H](O)/C=C/CCCCCCC#C[C@H](O)CC[C@@H](O)C#CCCCCCC/C=C/[C@@H](O)C#C	93.1% (inactive)
O=[N+]([O-])c1cccc2cc(S(=O)(=O)O)ccc12	107% (inactive)
Nc1ccc(S(=O)(=O)Nc2cc(I)cc(I)c2)cc1	110% (inactive)
O=C(Nc1ccc(-n2cc(-c3ccncc3)c(-c3ccc(O)c(Cl)c3)n2)cc1)Nc1cc(C(F)(F)F)cc(C(F)(F)F)c1	55.6% (inactive)
O[C@@H]1CCO[C@H](c2ccc3ccccc3c2)C1	101% (inactive)
COc1cc(Cn2cc3c(c2)-c2onc(CO)c2CC3)cc(OC)c1OC	85.8% (inactive)
CN(C)CCS(=O)(=O)Nc1cc(-c2ccc3ncnc(Nc4ccc(F)c(Cl)c4)c3c2)cnc1Cl	4.73% (active)
CCN(CC)c1ccc(C2CC(c3cc(OC)c(OC)c(OC)c3)=NN2)cc1 (centres undefined)	5.55% (active)
CCn1cc(C(=O)O)c(=O)c2cc(F)c(N3CCN(CC(=O)Nc4ccc(C(C)=O)cc4)CC3)cc21	102% (inactive)
CCOc1ccc(-n2c(-c3cc(OC)c(OC)c(OC)c3)nnc2-c2ccc(OC)cc2N)cc1	68.1% (inactive)
COc1ccc(/C(=C/c2cc(OC)c(OC)c(OC)c2)[N+](=O)[O-])cc1	2.06% (active)
O=C(Nc1cccc([N+](=O)[O-])c1)Nc1cccc([N+](=O)[O-])c1	44.6% (inactive)
COc1ccc(-c2nn(-c3ccc(NC(=O)Nc4cc(C(F)(F)F)cc(C(F)(F)F)c4)cc3)cc2-c2ccncc2)cc1Cl	20.6% (inactive)
O=c1c2ccccc2sc2c(NCCCNCCO)nc3ccccc3c12	-61.8% (active)
O=C(NNC(=O)c1ccc([N+](=O)[O-])cc1)c1ccc([N+](=O)[O-])cc1	95.4% (inactive)
CCN(CC)C(=O)C1CCN(C(=O)c2ccccc2)CC1	102% (inactive)
O=S(=O)(O)c1ccc(F)cc1	98.1% (inactive)
Cc1cc(SCc2ccc(Cl)cc2Cl)nc(SCc2ccc(Cl)cc2Cl)n1	97.5% (inactive)
CCOC(=O)c1noc2c1CCc1cn(Cc3cc(OC)cc(OC)c3)cc1-2	101% (inactive)

SMILES	growth
CC(C)(C)C(=O)Nc1nc2c(s1)CCc1ccn(S(=O)(=O)c3ccccc3)c1-2	96.1% (inactive)
CCCCCCCCCCCCCCCCNc1ccccc1	106% (inactive)
Cc1nc(N)nc(SCc2ccccc2)c1Br	104% (inactive)
O=S(c1ccccc1)c1ccc2nnnn2n1 (centres undefined)	99% (inactive)
O=C1COc2ccccc2C(=O)N1CCCCN1CCCCC1	91.9% (inactive)
O=C(COc1ccc(Cl)cc1Cl)N1N=C(c2ccc(Cl)cc2Cl)CC1(O)c1cc(F)c(Cl)cc1Cl (centres undefined)	94.1% (inactive)
CC(CCC(=O)O)[C@H]1CCC2C3C(=O)C[C@@H]4CC(=O)CC[C@]4(C)C3CC(=O)[C@@]21C (some centres undefined)	110% (inactive)
COc1ccc(-c2nn(-c3ccc(NC(=O)Nc4ccc(Cl)c(C(F)(F)F)c4)cc3)cc2-c2ccncc2)cc1Cl	-4.4% (active)
O=C1COc2ccccc2C(=O)N1CCCCNc1ccccc1	99.1% (inactive)
O=C1CCC(c2c(O)cc(O)c3c(=O)c(O)c(-c4ccc(O)c(O)c4)oc23)N1 (centres undefined)	101% (inactive)
CCCCCCCCCCCCCCCC(=O)NS(=O)(=O)OC[C@H]1O[C@@H](n2cnc3c(N)ncnc32)[C@H](O)[C@@H]1O	-68.2% (active)
CN(CCNCc1ccccn1)CCNCc1ccccn1	-18.3% (active)
CCN(CC)CCNCC(O)Cc1ccc(OC)cc1 (centres undefined)	104% (inactive)
CN1CCN(Cn2nc(-c3cc(Cl)cc(Cl)c3Cl)n(/N=C/c3ccc(Cl)cc3)c2=S)CC1	96% (inactive)
Cn1cnc([N+](=O)[O-])c1N1c2ccncc2Sc2ccncc21	101% (inactive)
O=C(O)c1cccc2oc(-c3ccccc3O)nc12	54.8% (inactive)
Nn1c(CN2CCN(c3cc4c(cc3F)c(=O)c(C(=O)O)cn4C3CC3)CC2)n[nH]c1=S	105% (inactive)
Cc1ccc2nc(-c3ccc(-n4on4-c4ccc(/C=C/c5ccc(-n6on6-c6ccc(-c7nc8ccc(C)cc8s7)cc6)cc5S(=O)(=O)O)c(S(=O)(=O)O)c4)cc3)sc2c1	99.5% (inactive)
CC(C)(C)NCC(O)COc1c(Br)c(Br)c(Br)c2c1OC(C)(C)C2 (centres undefined)	-72.6% (active)
